Inconclusive results are not listed. Active and inactive are the calls of the source. The call rests on the fitted dose curve; in most records, active means well fitted cell-killing curve with a large enough effect; inconclusive means small, poorly fitted or top-dose-only effect, or effect the other way; inactive means flat fitted curve, though single readings scatter.
Tests used:
Assay in all cases: Primary qHTS to identify gynecologic anti-cancer compounds using libraries of approved drugs and bioactive compounds (AID 1345084); further: nearly all actives have a fitted effect of over 55% in size
C33A = conditions: Gynecologic cancer cell panel viability, ATPlite luminescence, 48 h; series mostly up to 57.5 µM
Procedure, shortened: (§1)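 ATP-based viability (ATPlite), 1,000 cells/well, 16 h pre-incubation, 48 h compound at 37 C, 5% CO2, 15 min RT before read.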

CASKI = conditions: Gynecologic cancer cell panel viability, ATPlite luminescence, 48 h; series mostly up to 57.5 µM
Procedure, shortened: as §1

Es-2 = conditions: Gynecologic cancer cell panel viability, ATPlite luminescence, 48 h; series mostly up to 57.5 µM
Procedure, shortened: as §1

HeLa = conditions: Gynecologic cancer cell panel viability, ATPlite luminescence, 48 h; series mostly up to 57.5 µM
Procedure, shortened: as §1

Hek293T = conditions: Gynecologic cancer cell panel viability, ATPlite luminescence, 48 h, control line for the selectivity index; series mostly up to 57.5 µM
Procedure, shortened: as §1

JEG-3 = conditions: Gynecologic cancer cell panel viability, ATPlite luminescence, 48 h; series mostly up to 57.5 µM
Procedure, shortened: as §1

OV90 = conditions: Gynecologic cancer cell panel viability, ATPlite luminescence, 48 h; series mostly up to 57.5 µM
Procedure, shortened: as §1

PA-1 = conditions: Gynecologic cancer cell panel viability, ATPlite luminescence, 48 h; series mostly up to 57.5 µM
Procedure, shortened: as §1

SKOV3 = conditions: Gynecologic cancer cell panel viability, ATPlite luminescence, 48 h; series mostly up to 57.5 µM
Procedure, shortened: as §1

Tov-21-G = conditions: Gynecologic cancer cell panel viability, ATPlite luminescence, 48 h; series mostly up to 57.5 µM
Procedure, shortened: as §1

Tov112D = conditions: Gynecologic cancer cell panel viability, ATPlite luminescence, 48 h; series mostly up to 57.5 µM
Procedure, shortened: as §1
On the % scale 0 is the no-effect control and ±100 the full control effect; potency means the concentration at half of the fitted maximal effect.

C=C1C(OC(=O)/C(C)=C\C)[C@@]23CCC4[C@@](C)(CCC[C@@]4(C)C(=O)O)C2CC[C@H]1C3OC(C)=O (stereo partly drawn)
inactive: Potency (C33A) | Potency (CASKI) | Potency (Es-2) | Potency (HeLa) | Potency (Hek293T) | Potency (JEG-3) | Potency (OV90) | Potency (PA-1) | Potency (SKOV3) | Potency (Tov-21-G) | Potency (Tov112D)

O=C(NCc1ccccn1)Nc1nnc(-c2ccco2)o1
inactive: Potency (C33A) | Potency (CASKI) | Potency (Es-2) | Potency (HeLa) | Potency (Hek293T) | Potency (JEG-3) | Potency (OV90) | Potency (PA-1) | Potency (SKOV3) | Potency (Tov-21-G) | Potency (Tov112D)

CC1OC(OC2CCC3(C)C(CCC4(C)C3CC=C3C5CC(C)(C)CCC5(C(=O)OC5OC(CO)C(O)C(O)C5O)CCC34C(=O)O)C2(C)C)C(O)C(O)C1O (stereo not drawn)
inactive: Potency (C33A) | Potency (CASKI) | Potency (Es-2) | Potency (HeLa) | Potency (Hek293T) | Potency (JEG-3) | Potency (OV90) | Potency (PA-1) | Potency (SKOV3) | Potency (Tov-21-G) | Potency (Tov112D)

C[C@@H]1CC[C@]2(C(=O)OC3OC(CO)C(O)C(O)C3O)CC[C@]3(C)C(=CCC4[C@@]5(C)CC[C@H](O)[C@](C)(C(=O)O)C5CC[C@]43C)C2[C@]1(C)O (stereo partly drawn)
inactive: Potency (C33A) | Potency (CASKI) | Potency (Es-2) | Potency (HeLa) | Potency (Hek293T) | Potency (JEG-3) | Potency (OV90) | Potency (PA-1) | Potency (SKOV3) | Potency (Tov-21-G) | Potency (Tov112D)

Cc1ccc(C)c(OCCn2cc(C(=O)O)c3ccccc32)c1
inactive: Potency (C33A) | Potency (CASKI) | Potency (Es-2) | Potency (HeLa) | Potency (Hek293T) | Potency (JEG-3) | Potency (OV90) | Potency (PA-1) | Potency (SKOV3) | Potency (Tov-21-G) | Potency (Tov112D)

C[C@@H]1O[C@@H](O[C@@H]2[C@@H](O[C@@H]3O[C@@H](C)[C@H](O[C@@H]4OC[C@H](O)[C@H](O[C@@H]5OC[C@@H](O)[C@H](O)[C@H]5O)[C@H]4O)[C@@H](O[C@@H]4OC[C@](O)(CO)[C@H]4O)[C@H]3O)[C@H](OC(=O)[C@]34CCC(C)(C)C[C@H]3C3=CCC5[C@@]6(C)C[C@H](O)[C@H](O[C@@H]7O[C@H](CO[C@@H]8OC[C@H](O)[C@H](O)[C@H]8O)[C@@H](O)[C@H](O)[C@H]7O)C(C)(C)C6CC[C@@]5(C)[C@]3(C)C[C@H]4O)OC[C@H]2O)[C@H](O)[C@H](O)[C@H]1O (stereo partly drawn)
inactive: activity change, negative = cytotoxicity (C33A) -0.354% [at 6.55 µM] | activity change, negative = cytotoxicity (CASKI) -5.17% [at 6.55 µM] | activity change, negative = cytotoxicity (Es-2) 0.628% [at 6.55 µM] | activity change, negative = cytotoxicity (HeLa) 4.56% [at 6.55 µM] | activity change, negative = cytotoxicity (Hek293T) -4.92% [at 6.55 µM] | activity change, negative = cytotoxicity (JEG-3) -6.81% [at 6.55 µM] | activity change, negative = cytotoxicity (OV90) 10.7% [at 6.55 µM] | activity change, negative = cytotoxicity (PA-1) 18.2% [at 6.55 µM] | activity change, negative = cytotoxicity (SKOV3) 4.47% [at 6.55 µM] | activity change, negative = cytotoxicity (Tov-21-G) -2.27% [at 6.55 µM] | activity change, negative = cytotoxicity (Tov112D) 7.07% [at 6.55 µM]

C[C@H](CCC(=O)O)[C@H]1CC[C@H]2[C@@H]3C[C@H](O)[C@@H]4C[C@H](O)CC[C@]4(C)[C@H]3CC[C@]12C
inactive: Potency (C33A) | Potency (CASKI) | Potency (Es-2) | Potency (HeLa) | Potency (Hek293T) | Potency (JEG-3) | Potency (OV90) | Potency (PA-1) | Potency (SKOV3) | Potency (Tov-21-G) | Potency (Tov112D)

C/C=C1\[C@H](O[C@@H]2O[C@H](CO)[C@@H](O)[C@H](O)[C@H]2O)OC=C(C(=O)OC)[C@H]1CC(=O)O
inactive: Potency (C33A) | Potency (CASKI) | Potency (Es-2) | Potency (HeLa) | Potency (Hek293T) | Potency (JEG-3) | Potency (OV90) | Potency (PA-1) | Potency (SKOV3) | Potency (Tov-21-G) | Potency (Tov112D)

COc1ccc([C@H]2CNC(=O)C2)cc1OC1CCCC1
inactive: Potency (C33A) | Potency (CASKI) | Potency (Es-2) | Potency (HeLa) | Potency (Hek293T) | Potency (JEG-3) | Potency (OV90) | Potency (PA-1) | Potency (SKOV3) | Potency (Tov-21-G) | Potency (Tov112D)

O=C(Nc1ccc(S(=O)(=O)Nc2ccccc2Cl)c(Cl)c1)c1ccccn1
inactive: Potency (C33A) | Potency (CASKI) | Potency (Es-2) | Potency (HeLa) | Potency (Hek293T) | Potency (JEG-3) | Potency (OV90) | Potency (PA-1) | Potency (SKOV3) | Potency (Tov-21-G) | Potency (Tov112D)

CC1(C)CCC2(C(=O)OC3OCC(O)C(O)C3O)CCC3(C)C(=CCC4C5(C)CC(O)C(OC6OC(COC7OCC(O)C(O)C7O)C(O)C(O)C6O)C(C)(C)C5CCC43C)C2C1 (stereo not drawn)
inactive: activity change, negative = cytotoxicity (C33A) 7.41% [at 11.6 µM] | activity change, negative = cytotoxicity (CASKI) 17.9% [at 11.6 µM] | activity change, negative = cytotoxicity (Es-2) 5.97% [at 11.6 µM] | activity change, negative = cytotoxicity (HeLa) 7.08% [at 11.6 µM] | activity change, negative = cytotoxicity (Hek293T) -8.87% [at 11.6 µM] | activity change, negative = cytotoxicity (JEG-3) 11.8% [at 11.6 µM] | activity change, negative = cytotoxicity (OV90) 4.98% [at 11.6 µM] | activity change, negative = cytotoxicity (PA-1) 14.1% [at 11.6 µM] | activity change, negative = cytotoxicity (SKOV3) 12.7% [at 11.6 µM] | activity change, negative = cytotoxicity (Tov-21-G) 8.15% [at 11.6 µM] | activity change, negative = cytotoxicity (Tov112D) 7.12% [at 11.6 µM]

CC1(C)CCC(C)(C)c2cc(C3(c4ccc(C(=O)O)cc4)OCCO3)ccc21
inactive: Potency (C33A) | Potency (CASKI) | Potency (Es-2) | Potency (HeLa) | Potency (Hek293T) | Potency (JEG-3) | Potency (OV90) | Potency (PA-1) | Potency (SKOV3) | Potency (Tov-21-G) | Potency (Tov112D)

CCOC(=O)CCN(C(=O)c1ccc2c(c1)nc(CNc1ccc(C(=N)N)cc1)n2C)c1ccccn1
inactive: Potency (C33A) | Potency (CASKI) | Potency (Es-2) | Potency (HeLa) | Potency (Hek293T) | Potency (JEG-3) | Potency (OV90) | Potency (PA-1) | Potency (SKOV3) | Potency (Tov-21-G) | Potency (Tov112D)

Cn1c(=O)cc(N2CCCC(N)C2)n(Cc2cc(F)ccc2C#N)c1=O (stereo not drawn)
inactive: Potency (C33A) | Potency (CASKI) | Potency (Es-2) | Potency (HeLa) | Potency (Hek293T) | Potency (JEG-3) | Potency (OV90) | Potency (PA-1) | Potency (Tov-21-G) | Potency (Tov112D)

COC(=O)C(C)C1CCC2(C)C(=O)C=CC(C)(O)C2C1O (stereo not drawn)
inactive: Potency (C33A) | Potency (CASKI) | Potency (Es-2) | Potency (HeLa) | Potency (Hek293T) | Potency (JEG-3) | Potency (OV90) | Potency (PA-1) | Potency (Tov-21-G) | Potency (Tov112D)

Cc1cccc(C)c1-n1c(=O)c2cnc(Nc3ccc(N4CCN(C)CC4)cc3)nc2n2c3ccccc3nc12
active: Potency (C33A) 2.82 µM | Potency (CASKI) 14.1 µM | Potency (Es-2) 3.55 µM | Potency (HeLa) 6.31 µM | Potency (Hek293T) 3.55 µM | Potency (JEG-3) 12.6 µM | Potency (OV90) 12.6 µM | Potency (PA-1) 7.94 µM | Potency (Tov-21-G) 0.398 µM | Potency (Tov112D) 8.91 µM

Source: PubChem BioAssay (NCATS)
